Bioassay records: PubChem, National Center for Advancing Translational Sciences (NCATS)
In the library only some 10% were active in any assay of this set; here they are far more common.
L3MBTL1 block: inhibitors of human L3MBTL1 | Q9Y468 | AlphaScreen L3MBTL1–H3K9me1 peptide binding | Potency, µM (top dose mostly 57.1 µM), for inactives: at the top dose activity, negative = inhibition, actives largely listed as inhibitors | 0.66% of 230,000 active | AID 485360; further: on the % scale 0 is the no-effect control and ±100 the full control effect; nearly all actives have a fitted effect of over 60% in size
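L3MBTL1 (50 nM) pre-complexed 30 min with biotinylated H3(1-15)K9me1 peptide (75 nM), then compounds added for 30 min at room temperature; AlphaScreen streptavidin donor/nickel chelate acceptor beads (10 ug/mL final) read after 30 min dark incubation.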
G9a inh: G9a (human) methyltransferase inhibition; Q96KQ7; G9a H3K9 monomethylation, AlphaScreen, 2 h; Potency, µM (series often up to 102 µM), without a hit: at the highest dose activity, negative = inhibition, most hits filed as inhibitors; 8.8% of 350,000 active; further: on the % scale 0 is the no-effect control and ±100 the full control effect; nearly all actives have a fitted effect of over 75% in size
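Enzyme 20 nM + cpd, 15 min RT; add b-H3K9 pep 500 nM / SAM 20 uM; 2 h RT; anti-H3K9me1 Ab 0.5 ug/mL + SA donor / anti-rabbit acceptor beads 20 ug/mL each, 10 min; AlphaScreen read.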
HP1b chromo inh: inhibitors of HP1-beta chromodomain binding to methylated histone tails. P83916. AlphaScreen HP1-beta / biotin-H3K9me3 peptide binding. Potency, µM (top dose mostly 114 µM), for the others: at the top dose activity change, negative = inhibition, hits mostly inhibitors. 0.56% of 390,000 active; further: nearly all actives have a fitted effect of over 70% in size
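AlphaScreen: HP1-beta (50 nM) preformed 30 min with biotin-H3(1-18)K9me3 peptide (50 nM) in PBS pH 7.4, 0.01% Tween-20. Compound added for 30 min at RT, then streptavidin donor/nickel chelate acceptor beads (10 ug/mL) for 30 min.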
BAZ2B inh: inhibitors of human BAZ2B bromodomain. Q9UIF8. Potency, µM (highest dose often 114 µM), for inactives: top-dose activity change, negative = inhibition, most hits filed as inhibitors. AlphaScreen BAZ2B-H3K14Ac peptide displacement. 4.4% of 360,000 active; further: on the % scale 0 is the no-effect control and ±100 the full control effect; nearly all actives have a fitted effect of over 60% in size
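AlphaScreen luminescence quantifies BAZ2B engagement of H3K14Ac peptide; the protein and biotinylated peptide are both at 50 nM final, buffer PBS pH 7.4 with 0.01% Tween-20, all steps at room temperature.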
GLS inhibitor: blocks human kidney-isoform glutaminase activity. O94925. GLS enzymatic activity, qHTS titration. Potency, µM (highest dose often 45.5 µM), for inactives: at the top dose activity change, negative = inhibition, hits mostly inhibitors. 0.21% of 410,000 active. AID 624170; further: on the % scale 0 is the no-effect control and ±100 the full control effect
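Two-point fluorescence kinetic (t0, 30 min RT) for hKGA; glutamate detected via glutamate oxidase–HRP–Amplex Red. Substrate: 1 mM L-glutamine solution; buffer 45 mM KH2PO4, pH 8.2.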
JMJD2A Tudor inh: JMJD2A Tudor domain (human) inhibition; AlphaScreen JMJD2A-Tudor / H3K4me3 peptide binding; Potency, µM (doses to about 114 µM), for the others: top-dose activity change, negative = inhibition, usual class: inhibitors; 4.4% of 390,000 active; further: on the % scale 0 is the no-effect control and ±100 the full control effect; nearly all actives have a fitted effect of over 50% in size
* hit, by the source's call; ? = inconclusive; nt = no result given; [ ] = dose if it differs, or a comment. The call rests on the fitted dose curve; in most records, active means well fitted curve in the direction sought with a large enough effect; inconclusive means small, poorly fitted or top-dose-only effect, or another doubt; inactive means no such curve, though single readings can be large; an effect the other way counts as inactive or inconclusive. Potency means the concentration at half of the fitted maximal effect.

SMILES	L3MBTL1 block	G9a inh	HP1b chromo inh	BAZ2B inh	GLS inhibitor	JMJD2A Tudor inh
COc1ccc(N2C(=O)CC(SCC(=O)O)C2=O)cc1 (stereo unspecified)	-3.2%	-19.7%[59 µM]	34.0%	-1.5%	22.6%	-9.2%
O=C(NCc1ccc2c(c1)OCO2)c1cc2c(s1)CSC2	-6.1%	35.5µM*	-1.7%	-33.7%	19.1%	-27.9%
Cc1cc(C)c(NC(=O)Cn2c(=O)n(Cc3ccc(C(=O)NCc4ccco4)cc3)c(=O)c3sccc32)c(C)c1	nt	-9.0%[59 µM]	63.0%	50.1µM*	-26.1%	-4.1%
O=C(CSc1nnnn1C1CCCCC1)N1CCc2ccccc21	nt	-1.1%[12.7 µM]	24.4%	6.8%	-3.9%	-5.6%
COc1ccc(/C=C2\Oc3cc(OCC(N)=O)ccc3C2=O)cc1OC	nt	-9.1%	36.6%	1.7%	1.5%	-11.7%
CCOc1ccccc1Nc1nc2ccccc2nc1NS(=O)(=O)c1ccc(Cl)cc1	nt	-8.7%[59 µM]	22.3%	3.7%	-12.7%	-4.5%
O=C1OC(c2ccccc2)(c2ccccc2)N2CCN(C(=O)NCc3ccc(F)cc3)CC12 (stereo unspecified)	nt	nt	nt	nt	nt	-15.0%
CCCCOC(=O)CCc1c(C)[nH]c(=S)[nH]c1=O	3.2%	35.0%[0.501 µM]	43.2%	-7.4%	-19.8%	-13.9%
Clc1ccccc1N1CCN(Cc2ccco2)CC1	-3.2%	nt	28.6%	-3.5%	-6.3%	-21.6%
Oc1c(Br)cc(Br)cc1-c1nc2ccccc2s1	nt	-48.0%[59 µM]	30.2%	-1.2%	11.0%	5.6%
Nc1ccc2nc(-c3ccc(Cl)cc3)[nH]c2c1	nt	?	18.1%	-28.9%	9.4%	?
CCOC(=O)C1CCN(Cc2ccc(OC)cc2OC)CC1	-6.1%	?	?	?	0.3%	1.78µM*
CCOc1ccc(CCn2c3c(c(=O)[nH]c2=O)C(NC(=O)c2ccccc2)(C(F)(F)F)C(=O)N3)cc1OCC (stereo unspecified)	nt	1.9%[59 µM]	42.1%	-15.3%	0.8%	-13.1%
COc1ccc(CCNC(=O)CC2Oc3ccc(Cl)cc3NC2=O)cc1OC (stereo unspecified)	nt	79.4µM*	33.6%	-23.4%	2.5%	-19.7%
O=C1NC(=O)C2(CCc3ccccc32)N1 (stereo unspecified)	-5.9%	-5.2%[0.501 µM]	19.0%	-5.5%	4.6%	-1.7%
O=C(NCc1ccccc1)c1ccc2c(c1)sc1nc(-c3ccc(F)cc3)cn12	nt	5.9%[59 µM]	66.6%	-13.6%	3.5%	-14.5%
Nc1scc2c(C(=O)O)nn(-c3ccccc3)c(=O)c12	-11.6%	-24.3%[0.501 µM]	-0.6%	?	6.5%	79.4µM*
COc1cccc(-n2c(Cn3nc(C(F)F)cc3C(F)F)n[nH]c2=S)c1	2.0%	8.91µM*	4.3%	4.3%	3.3%	44.7µM*
CCc1ccc(C(=O)c2cn(CC(=O)NCc3ccc(C)cc3)c3nc(C)ccc3c2=O)cc1	nt	3.2%[59 µM]	44.9%	-2.4%	-0.5%	-18.5%
Cc1ccc2nc3sc(C(=O)Nc4c(C)[nH]c(=O)[nH]c4=O)c(N)c3cc2c1	4.3%	10µM*	21.7%	-30.4%	1.9%	-18.6%
CC(=O)Nc1ccccc1-c1nc2ccccc2n(CC(=O)Nc2ccc(C)c(Cl)c2)c1=O	nt	-8.6%[59 µM]	33.1%	0.5%	10.0%	1.3%
CCOC(=O)c1sc(NC(=O)c2c(C)nn(Cc3ccccc3)c2C)cc1C	-4.1%	50.1µM*	14.9%	-2.0%	0.6%	-7.3%
Oc1ccccc1Nc1nc(NCC2CCCO2)c2ccccc2n1 (stereo unspecified)	-4.7%	50.1µM*	3.4%	?	-4.7%	-31.8%
